Assay results as given in PubChem BioAssay (NCI).
This is part of a sample that, as a whole, favours compounds with a hit. Of some 83,000 tested, about 20% had one in any assay.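 Note: values are percent growth. 100 is the growth of untreated cells, values between 100 and 0 indicate rising inhibition; between -100 and 0 indicates cell death.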 Unmarked numbers belong to inactive results. Active and inactive are the calls of the source. Rule for the calls: active = growth percent below 10; inactive = the rest.

Tests used:
Assay in all cases: NCI-60 one-dose screen, 48 h (100 = growth as untreated, 0 = no growth, -100 = all killed)
Settings in all cases: 10 µM unless noted
SK-MEL-2 melanoma = system: SK-MEL-2 melanoma
EKVX NSCLC = system: EKVX NSCLC
SN12C renal = system: SN12C renal
UO-31 renal = system: UO-31 renal
TK-10 renal = system: TK-10 renal
ACHN renal = system: ACHN renal
A498 renal = system: A498 renal
CCRF-CEM leukemia = system: CCRF-CEM leukemia
MOLT-4 leukemia = system: MOLT-4 leukemia
SR leukemia = system: SR leukemia
RPMI-8226 leukemia = system: RPMI-8226 leukemia
OVCAR-8 ovarian = system: OVCAR-8 ovarian
OVCAR-5 ovarian = system: OVCAR-5 ovarian
OVCAR-4 ovarian = system: OVCAR-4 ovarian
SK-OV-3 ovarian = system: SK-OV-3 ovarian
IGROV1 ovarian = system: IGROV1 ovarian
OVCAR-3 ovarian = system: OVCAR-3 ovarian
HS 578T breast = system: HS 578T breast
NCI/ADR-RES ovarian = system: NCI/ADR-RES ovarian
T-47D breast = system: T-47D breast

Compound | growth (SK-MEL-2 melanoma) [%] | growth (EKVX NSCLC) [%] | growth (SN12C renal) [%] | growth (UO-31 renal) [%] | growth (TK-10 renal) [%] | growth (ACHN renal) [%] | growth (A498 renal) [%] | growth (CCRF-CEM leukemia) | growth (MOLT-4 leukemia) | growth (SR leukemia) | growth (RPMI-8226 leukemia) | growth (OVCAR-8 ovarian) | growth (OVCAR-5 ovarian) [%] | growth (OVCAR-4 ovarian) | growth (SK-OV-3 ovarian) [%] | growth (IGROV1 ovarian) | growth (OVCAR-3 ovarian) | growth (HS 578T breast) [%] | growth (NCI/ADR-RES ovarian) | growth (T-47D breast) [%]
COCCOC(=O)COc1ccc(OC)cc1 | 120 | 96.6 | 99.7 | 88.9 | 108 | 106 | 88.2 | 104% | 90.7% | 88.2% | 97.3% | 101% | 104 | 94.2% | 112 | 101% | 95.4% | 101 | 104% | 120
C=C1C(=O)O[C@H]2[C@H]1CC/C(COC(=O)CCCCC(=O)OC/C1=C/CC[C@@]3(C)O[C@H]3[C@H]3OC(=O)C(=C)[C@@H]3CC1)=C\CC[C@@]1(C)O[C@@H]21 | 71.9 | 59.1 | 27.8 | 45.8 | 25.2 | 12.6 | 124 | 0.447% (active) | 10.3% | 2.3% (active) | 5.66% (active) | 49.7% | 115 | 82.3% | 85.6 | 39.4% | 18.6% | 82.7 | 87.5% | 38.6
CC(=O)Oc1c2c(nc3c1c1ccccc1n3Cc1ccccc1)-c1ccccc1C2 | 71.4 | 80.8 | 85.8 | 58.2 | 114 | 85.7 | 82 | 91.5% | 72.6% | 86.2% | 73.3% | 88.4% | 97 | 83.9% | 92 | 81.1% | 79% | 94.4 | 85.5% | 56.7
N#Cc1c(-c2ccc(F)cc2)nc(N=Nc2c(O)[nH]c3ccccc23)nc1N1CCOCC1 | 105 | 77.6 | 30.4 | 60.4 | 65.4 | 65.5 | 80.8 | 77.4% | 95.3% | 88.2% | 80.4% | 77.7% | 82.6 | -35.5% (active) | 88.2 | 59.9% | 72.9% | 38.5 | 57.3% | 80.2
COc1ccc(Cc2nc(C#N)c(N3CCN(c4ccc(F)cc4)CC3)o2)cc1 | 88.2 | 93.2 | 105 | 81.7 | 75.1 | 103 | 103 | 83.7% | 87.7% | 88.9% | 93.3% | 103% | 86.7 | 79.3% | 89.6 | 76.8% | 96.9% | 92.5 | 95.3% | 81.2
N#Cc1ccc(Oc2ccc3ccc(=O)oc3c2)cc1 | 135 | 110 | 105 | 99.1 | 116 | 98.2 | 99 | 101% | 100% | 82.9% | 81.5% | 87.2% | 104 | 109% | 112 | 121% | 117% | 93.4 | 107% | 94.5
OCCNc1nc(NCCO)nc(Nc2ccc(C3=NN(c4cc(Cl)cc(Cl)c4)C(c4ccc(C(F)(F)F)cc4)C3)cc2)n1 (stereo not given) | 45.9 | 49.4 | 59.6 | 42.2 | 33.1 | 29.6 | 67.7 | -6.5% (active) | 7.9% (active) | 4.83% (active) | -1.42% (active) | 39.5% | 89 | 53.6% | 70.1 | 41.7% | 4.39% (active) | 43.6 | 55.6% | 53.5
COc1cc(C2=NN(C(C)=O)C(c3cccc(Nc4ccnc5cc(C(F)(F)F)ccc45)c3)C2)cc(OC)c1OC (stereo not given) | 81.4 | 52.2 | 64.3 | 35.8 | 58.3 | 58.5 | 60.3 | 44% | 22.3% | 29% | 20.8% | 56.1% | 82.7 | 52% | 69.3 | 62.4% | 61.2% | 76.6 | 53% | 40.2
CCOC(=O)C1=C(C)n2nc(CC#N)c(C#N)c2NC1c1ccc(CC)cc1 (stereo not given) | 106 | 82.4 | 100 | 65.4 | 109 | 98.7 | 104 | 101% | 104% | 104% | 102% | 104% | 99.8 | 93.2% | 98.2 | 69.9% | 99.2% | 115 | 96.9% | 94.9
O=C1NC(c2ccc(F)cc2)N=C2C(c3ccccc3)=NOC12 (stereo not given) | 108 | 99.8 | 104 | 97.4 | 106 | 107 | 104 | 102% | 116% | 112% | 107% | 106% | 108 | 105% | 106 | 108% | 109% | 106 | 112% | 104
CC1CCCN(CCCCCOc2ccc3oc4ccc(Cl)cc4c(=O)c3c2)C1 (stereo not given) | 96.7 | 78.3 | 74.6 | 70.7 | 92 | 89.4 | 76.3 | 72.8% | 48.5% | 21% | 61.8% | 75% | 70.4 | 63.2% | 91.9 | 68.7% | 76.6% | 84.7 | 73% | 64.8
COC(=O)c1oc2c(C(=O)/C=C/c3ccc(OC)cc3)c(OCCCN3CCCCC3)ccc2c1C | 53.5 | 28 | 22.5 | 12.2 | 35.2 | 28 | 83.6 | -46.2% (active) | -31.4% (active) | -31% (active) | -65.7% (active) | -22.7% (active) | 23.3 | 14.1% | 28.5 | 9.13% (active) | 26.5% | 12.6 | 0.873% (active) | 38.5
COc1ccc(/C=C(/C(=O)N2CCN(Cc3ccccc3)CC2)c2cc(OC)c(OC)c(OC)c2)cc1O | 73.6 | 87.2 | 91.2 | 62.5 | 88.5 | 67.2 | 54.9 | 64.9% | 72.1% | 28% | 66.9% | 80.1% | 99.9 | 90.3% | 65.5 | 68.4% | 30.8% | 65.1 | 71.7% | 77.2
